40 sequences from the supplement of paper PMC6555819 can be followed below.

The test deals with VDR:RXRa (NR concentration 270 nM, RXRa partner concentration 90 nM). The experiment in a line: PBM binding z-score (relative to random genomic background probes); higher = stronger binding; sequences stand for … in GC…GCGATTGACAGCGTAGAATGAAGG
Here is the method:
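Protein-binding microarray (Agilent 4x180K custom design, double-stranded 60-nt probes: 5' GC cap, 34-nt variable region, 24-nt constant primer region; full probe sequence given). Purified or IVT nuclear receptor:RXRα heterodimers (3:1 NR:RXRα, mostly 270:90 nM) or homodimers were incubated for 1 h in PBS with 2% milk and no ligand, then detected with Alexa488 antibodies. Fluorescence from o1-orientation probes (~5 replicates averaged) was converted to z-scores against 500 random hg19 background probes. Variable regions are seed direct-repeat (DR0–DR5) sites, all their single-nucleotide variants and half-site ablations.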
With CAGACTAGGTCAAAGGTCAAAGTCGAGCCAACCA, the PBM binding z-score was determined as 6.58.
Then ATATGTAGGTTAGGGTCATTCTGAAAGTAGGGAA, with 4.44; and CGAACTAGGTTAAAGGACAGTGAAAGGCGACGTA, with -0.216.
In turn, CGAACTAGGTCACCAGGACAGAGAAGAGGTTGGA registered a PBM binding z-score of 2.04.
CGGACTAGGTCAAAGGACAGTGAAAGGCGACGTA had a PBM binding z-score of 1.16.
Then CAAACTAGGTCAAAGGTCAAAATCGAGCCAACCA, with 6.43; and TCTTATAGATCAATAGAGGTTAAGAAAGTGCGCT, with 2.03; and ATATGTGGGTTAGGGTCATTCAGAAAGTAGGGAA, with 4.97.
As for CAAACTAGGTCACGAAAGGGCAAAGTCGAATGAC, the figure is 5.28.
As for CTAAGTAGGTTAAGGGGGTCATTCAGTTTGAAAG, the figure is 7.19; as for CGAACAAGGTCAAAGGACAGTGAAAGGCGACGTA, 3.93.
Consider ATATGTAGGTAAGGGTCATTCAGAAAGTAGGGAA, for which the PBM binding z-score is 4.1.
CCTAGCAGGCCAATCGGGGTCACTCAAGGCTTGA: the PBM binding z-score worked out at 5.36.
TCTGCTAGGTCAACGATGGTCAGCGAATCTGCTA showed a PBM binding z-score of 1.66.
ATATGTACGTTAGGGTCATTCAGAAAGTAGGGAA displayed a PBM binding z-score of 4.24.
For CTATGTAAGTTAAGGGGGTCATTCAGTTTGAAAG, the PBM binding z-score is 6.67.
The sequence ACTAGCAGGCCAAGGGTGACTCAAGATTAGTCCG gave a PBM binding z-score of -0.401.
On to ATATGTAGGTTATCGGGTCATTCATTTTGCGCAT, for which the PBM binding z-score worked out at 3.52.
Consider CGAACTAGGTCAACAGGACAGTGAAGAGGTTGGA, for which the PBM binding z-score stood at 1.53.
In the case of CGAACTAGGTCAAAGGTCAGTGAAAGGCGACGTA, the PBM binding z-score came to 5.88.
In turn, CCGAGTAGGTTACGAGGGTGCATTCAGTGCGAAT returned a PBM binding z-score of 4.73.
Turning to CGTCAAAGTTCAACTAATGTAACGTAAAGCACGC, the PBM binding z-score worked out at 4.2.
As for CCGGGTAGGTTACGAGGGGGCATTCAGTGCGAAT, the figure is 5.31; as for TGAATGAGGTGAAAGATCAGGGAACGTGGCGTCG, 0.449; as for GCTTACGGGTGAAAGGTTATAGCATGAATAGAAT, 2.17.
Sequence CAATCTAGGTCACGAAAGGTCAAAGTCGAATGAC showed a PBM binding z-score of 6.99.
For the sequence AGTCGGAGGACAAAGGTCAGAGCTACGCCAGTGA, the PBM binding z-score was determined as 3.28.
GCTGCTAGGTAAGGTTGGTCAGCTAACGGGTACG: the PBM binding z-score is -0.447.
As for CCAGACAGGTGAAAGGTAACTCCGTCTGGTACGC, the figure is 0.557; as for CGTCCAAGGTCACAGGAGGTCAGTGAAGACAGAT, 6.62.
Then ATATGTAGGTTAGGGTCATTCGGAAAGTAGGGAA, with 4.45; and TGAATGAGGTTAAAGGTCAGGGAACGTGGCGTCG, with 5.85; and ATATGTCGGTTAGGGTCATTCAGAAAGTAGGGAA, with 4.56.
ACTCGGAGGACAAATGTCAGAGCTACGCCAGTGA registered a PBM binding z-score of -0.292.
Then TAGAGTAGGTTACGGGGGCATTCAGGGATGAAGA, with 4.09; and CGAACTAGGTCAAAGGACAGTAAAAGGCGACGTA, with 1.55.
As for ATATGTAGGCTAGGGTCATTCAGAAAGTAGGGAA, the PBM binding z-score came to 3.8.
As for TCATATAGGTCAAAGGTGAAAGTCGGTGTGGTAA, the figure is 4.65; as for AGTCAAATTTCATCTAGGTAACGTAAGATATGCT, 0.0583.
Then CATACAGGGTCATCTAGGCCAGAGTAGGGACGGC, with 5.26.
